PubChem BioAssay (NCATS)
The source made the active and inactive calls. Calls come from the whole dose curve; as a rule, active = well fitted curve in the direction sought with a large enough effect; inconclusive = small, poorly fitted or top-dose-only effect, or effect the other way, or another doubt; inactive = no such curve, though single readings can be large or run the other way.

assay: Inducers of the Endoplasmic Reticulum Stress Response (ERSR) in human glioma: Validation (AID 504836); details: human glioma cells, ER stress response reporter; series mostly up to 38.3 µM
Excerpt: Primary protein unfolding takes place for many diseases, including diabetes and hypoxia, , and triggers a reaction in the cells called ER stress response (ERSR). ). ERSR is designed as a repair mechanism, but ultimately leads to cell death via apoptosis if conditions triggering protein unfolding persist (1). The molecular clue to ERSR activation is the enhancement of the expression of key molecular chaperones, including the glucose regulated protein (GRP) 78. GRP78 is the main sensor for protein folding and the main actuator of the ERSR.
In a collaboration between the Southern Research Institute and the NIH Chemical Genomics Center, a cell based screen was developed that reliably uses GRP78 as a sensor to identify small molecules as inducers of ERSR. In resting conditions, GRP78 binds proteins and acts as a natural repressor. Once unfolded proteins are present in the ER, GRP78 releases some of the repressors and binds to the unfolded proteins. The release of the repressors executes the ERSR program. Using a human glioma cell line in a miniaturized, luminescent format, a high-throughput screen was developed to identify actuators of the ERSR.
(1) Soboloff, J. and S. A. Berger (2002). "Sustained ER Ca2+ depletion suppresses protein synthesis and induces activation-enhanced cell death in mast cells." J Biol Chem 277(16): 13812-20.
NIH Chemical Genomics Center [NCGC]
NIH Molecular Libraries Probe Centers Network [MLPCN]
Assay Submitter (PI): Maurizio Grimaldi, Southern Research Institute
Stable transfected human glioma cell line, U87-MG, are dispensed at density 1000 cells/well into Greiner white solid bottom 1536-well assay plates. Compounds are transferred via Kalypsys pin tool equipped with 1536-pin array (10nl slotted pins, V&P Scientific, San Diego, CA). The assay plates will be incubated for 16 hours and developed by adding appropriate quantities of the Promega Bright Glo reagent. The plates will be incubated at room temperature for 10 minutes prior to being transferred into a ViewLux high-throughput CCD imager (PerkinElmer), wherein end-point measurements of luminescence are acquired.

Row | SMILES | outcome
1 | CN1Cc2sccc2C(c2ccc(O)c(O)c2)C1 (stereo not given) | inactive
2 | NCCCS(=O)(=O)O | inactive
3 | NC(Cc1cccc(-c2ccccc2CP(=O)(O)O)c1)C(=O)O (stereo not given) | inactive
4 | O=c1onc2cnc3ccccc3n12 | inactive
5 | Nc1nc(Cl)nc2c1ncn2[C@@H]1O[C@H](COP(=O)(O)OP(=O)(O)OP(=O)(O)O)[C@@H](O)[C@H]1O | inactive
6 | CC(C)NC[C@H](O)c1ccc(O)c(O)c1 | inactive
7 | NC(=O)C1=CN(C2OC(COP(=O)(O)OP(=O)(O)OC[C@H]3O[C@@H](n4cnc5c(N)ncnc54)[C@H](OP(=O)(O)O)[C@@H]3O)C(O)C2O)C=CC1 (stereo not given in full) | inactive
8 | Cn1ccnc1 | inactive
9 | N[C@@H](Cc1ccc(F)cc1)C(=O)O | inactive
10 | NC(N)=NC(N)=Nc1cccc(Cl)c1 | inactive
11 | CCCn1c(=O)c(C)cn2nc(N)nc12 | inactive
12 | CCN(CC)CCNC(=O)c1ccc(NS(C)(=O)=O)cc1 | inactive
13 | O=C(O)CCC(=O)N1CCCC1C(=O)O (stereo not given) | inactive
14 | c1ccc2c(c1)CC(N1CCN(c3cccc4c3OCCO4)CC1)C2 | inactive
15 | COc1cc2ncnc(Nc3cccc(Cl)c3)c2cc1OC | inactive
16 | CN(C)CCCO[C@@H]1[C@H]2OC(C)(C)O[C@H]2O[C@@H]1[C@H](O)CO | inactive
17 | O=C1NC(=O)c2cc(Nc3ccccc3)c(Nc3ccccc3)cc21 | inactive
18 | CC(=O)/C=C1\C(=O)N(C)c2ccccc21 | inactive
19 | CCCCCCCCc1ccc(-c2ccc(C(=O)O)cc2)cc1 | inactive
20 | COc1cc(CNC(=O)CCCCCCC(C)C)ccc1O | inactive

Row | SMILES | outcome
21 | CCCCS(=N)(=O)CC[C@H](N)C(=O)O (stereo not given in full) | inactive
22 | CN1CCc2ccccc2Cc2[nH]c3ccccc3c2CC1 | inactive
23 | NC(N)=NC(N)=Nc1ccccc1 | inactive
24 | COc1ccc2c(c1)c(CC(=O)O)c(C)n2Cc1ccc(Cl)cc1 | inactive
25 | NC(=O)c1ccc2[nH]ccc2c1 | inactive
26 | CCc1c(C(=O)NCCc2ccc(N3CCCCC3)cc2)[nH]c2ccc(Cl)cc12 | inactive
27 | COc1ccc2c(c1)c(CC(=O)O)c(C)n2C(=O)c1ccccc1 | inactive
28 | NS(=O)(=O)c1cccc2c1c([N+](=O)[O-])cc1nc(O)c(O)nc12 | inactive
29 | CC1=C(C(=O)O)N2C(=O)[C@@H](NC(=O)C(N)c3ccccc3)[C@H]2SC1 (stereo not given in full) | inactive
30 | OC[C@H]1O[C@@H](n2cnc3c(NC4CCCCC4)ncnc32)[C@H](O)[C@@H]1O | inactive
31 | O=[N+]([O-])c1ccc(-c2nc(-c3ccc(F)cc3)c(-c3ccncc3)[nH]2)cc1 | inactive
32 | COc1ccccc1N1CCN(CCCNc2c(C)c(=O)n(C)c(=O)n2C)CC1 | inactive
33 | CC(COc1ccc(/C=C/c2ccccc2)cc1)[N+](C)(C)C (stereo not given) | inactive
34 | O=C1C2C=CC=CC2=NC(=S)N1CCN1CCC(=C(c2ccc(F)cc2)c2ccc(F)cc2)CC1 (stereo not given) | inactive
35 | NCCCCCCCCCCN | inactive
36 | O=C(Nc1cccc(C(=O)Nc2ccc(S(=O)(=O)O)c3cc(S(=O)(=O)O)cc(S(=O)(=O)O)c23)c1)Nc1cccc(C(=O)Nc2ccc(S(=O)(=O)O)c3cc(S(=O)(=O)O)cc(S(=O)(=O)O)c23)c1 | inactive
37 | C1CCc2nnnn2CC1 | inactive
38 | N[C@@H](CS(=O)O)C(=O)O | inactive
39 | COc1cccc(OC)c1OCCNCC1CSc2ccccc2O1 (stereo not given) | inactive
40 | Cn1cc(C(=O)OCC2CCN(CCNS(C)(=O)=O)CC2)c2ccccc21 | inactive
